Reference: the supplement of paper PMC10849652
The full data set covers some 8,800 targets. This sample favours those with a hit. About 0.5% of all pairs of compound and target were hits.

Legend:
Experiment in all cases: log2 fold change, soluble protein after heating vs DMSO (PISA); higher = thermal stabilisation; K562 lysate, 10 uM; active = over 0.2 and 3.5 SD of the protein, either way, in both replicates (recomputed)
ibrutinib = compound: C=CC(=O)N1CCC[C@@H](n2nc(-c3ccc(Oc4ccccc4)cc3)c3c(N)ncnc32)C1 [ibrutinib]
Summary of the method: (§1)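 Quantification was by TMTpro 16plex LC-MS/MS with equalised channel sums, applied to the supernatant after 21,000xg for 90 min. Samples were crude K562 extract at 1 mg/mL protein in PBS pH 7.4 with 1 mM MgCl2, treated with 10 μM compound for 30 min, heated for 3 min across 48°C-58°C, pooled and brought to 0.5% NP-40 at 4°C. Values are log-two fold changes in thermal stability relative to solvent controls, from duplicates.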

[1] = compound: CC(=O)c1cnc2ccc(-c3cc(Cl)c(O)c(Cl)c3)nc2c1N[C@H]1CC[C@H](CN(C)C)CC1
Summary of the method: as §1

ralimetinib = compound: CC(C)(C)Cn1c(N)nc2ccc(-c3[nH]c(C(C)(C)C)nc3-c3ccc(F)cc3)nc21 [ralimetinib]
Summary of the method: as §1

[2] = compound: CC(C)(O)CC(=O)NCCn1ccc2ncnc(Nc3ccc(Oc4cccc(C(F)(F)F)c4)c(Cl)c3)c21
Summary of the method: as §1

[3] = compound: CC(C)C1=C2N=C(C=C(N2N=C1)NCC3=CC=CC=C3)NCCCCCCN
Summary of the method: as §1

[4] = compound: CC1=C(C(CC(=O)N1)C2=CC=C(C=C2)C(F)(F)F)C(=O)NC3=C(C=C4C(=C3)C=NN4)F
Summary of the method: as §1

[5] = compound: CC1=C(C2=C(C=C1)C(=O)C3=CC=CC=C3N2CCCN)C
Summary of the method: as §1

[6] = compound: CC1=C(C=C(C=C1)NC(=O)C2=CC(=CC=C2)C(C)(C)C#N)NC3=CC4=C(C=C3)N=CN(C4=O)C
Summary of the method: as §1

[7] = compound: CC1=C(C=C(C=C1)NC(=O)C2=CC(=CC=C2)N(C)C)NC(=O)C3=CC=C(C=C3)O
Summary of the method: as §1

[8] = compound: CC1=CC=C(C=C1)SC2=C3C=C(SC3=CN=C2)C(=O)N
Summary of the method: as §1

vemurafenib = compound: CCCS(=O)(=O)Nc1ccc(F)c(C(=O)c2c[nH]c3ncc(-c4ccc(Cl)cc4)cc23)c1F [vemurafenib]
Summary of the method: as §1

[9] = compound: CCCS(=O)(=O)Nc1ccc(F)c(C(=O)c2c[nH]c3ncc(Cl)cc23)c1F
Summary of the method: as §1

barasertib = compound: CCN(CCCOc1ccc2c(Nc3cc(CC(=O)Nc4cccc(F)c4)[nH]n3)ncnc2c1)CCOP(=O)(O)O [barasertib]
Summary of the method: as §1

[10] = compound: CC[C@@H]1C(=O)N(C)c2cnc(Nc3ccc(C(=O)NC4CCN(C)CC4)cc3OC)nc2N1C1CCCC1
Summary of the method: as §1

volasertib = compound: CC[C@@H]1C(=O)N(C)c2cnc(Nc3ccc(C(=O)N[C@H]4CC[C@H](N5CCN(CC6CC6)CC5)CC4)cc3OC)nc2N1C(C)C [volasertib]
Summary of the method: as §1

[11] = compound: CCn1c(C(=O)N(C2CC2)C2CC2)cc2c3c(ncn3C)c(Nc3cc(C)n(C)n3)nc21
Summary of the method: as §1

[12] = compound: CCn1cc(-c2ccnc3[nH]c(-c4cccc(CN(C)C)c4)cc23)c(-c2ccc(NC(=O)N(C)C)cc2)n1
Summary of the method: as §1

[13] = compound: CN1CCC(CNc2ccc3ncc(-c4cccc(OC(F)(F)F)c4)n3n2)CC1
Summary of the method: as §1

saracatinib = compound: CN1CCN(CCOc2cc(OC3CCOCC3)c3c(Nc4c(Cl)ccc5c4OCO5)ncnc3c2)CC1 [saracatinib]
Summary of the method: as §1

sotrastaurin = compound: CN1CCN(c2nc(C3=C(c4c[nH]c5ccccc45)C(=O)NC3=O)c3ccccc3n2)CC1 [sotrastaurin]
Summary of the method: as §1

Measured: log2 fold change

LSS (UniProt P48449)
Chain of UniProt P48449 (P48449 whole entry, looked up): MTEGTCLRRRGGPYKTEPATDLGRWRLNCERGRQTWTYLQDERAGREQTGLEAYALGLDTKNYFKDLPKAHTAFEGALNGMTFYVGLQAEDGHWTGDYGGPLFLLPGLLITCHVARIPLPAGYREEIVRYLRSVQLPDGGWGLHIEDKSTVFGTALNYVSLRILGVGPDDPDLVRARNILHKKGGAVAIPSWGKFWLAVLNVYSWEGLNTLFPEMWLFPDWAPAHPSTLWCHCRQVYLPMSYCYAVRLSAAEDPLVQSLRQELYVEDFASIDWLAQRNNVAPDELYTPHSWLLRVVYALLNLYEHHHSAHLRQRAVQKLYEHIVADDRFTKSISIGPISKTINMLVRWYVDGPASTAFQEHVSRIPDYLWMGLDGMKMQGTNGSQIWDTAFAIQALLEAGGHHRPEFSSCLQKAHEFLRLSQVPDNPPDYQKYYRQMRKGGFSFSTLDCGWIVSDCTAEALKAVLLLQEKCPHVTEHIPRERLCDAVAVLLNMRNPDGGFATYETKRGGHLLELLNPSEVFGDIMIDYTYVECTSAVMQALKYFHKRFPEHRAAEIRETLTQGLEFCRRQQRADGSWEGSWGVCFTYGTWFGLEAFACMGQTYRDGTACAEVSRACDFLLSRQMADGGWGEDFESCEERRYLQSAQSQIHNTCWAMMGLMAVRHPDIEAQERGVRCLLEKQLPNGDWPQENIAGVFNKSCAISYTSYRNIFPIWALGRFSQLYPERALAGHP
active: volasertib 0.434
inactive: ibrutinib -0.009 | [1] -0.018 | ralimetinib 0.14 | [2] 0.072 | [3] 0.026 | [4] 0.013 | [5] -0.131 | [6] -0.003 | [7] -0.04 | [8] -0.065 | vemurafenib 0.016 | [9] -0.009 | barasertib 0.044 | [10] -0.078 | [11] -0.009 | [12] -0.09 | [13] 0.123 | saracatinib -0.043 | sotrastaurin 0

KIF4B (UniProt Q2VIQ3)
Chain of UniProt Q2VIQ3 (Q2VIQ3 whole entry, looked up): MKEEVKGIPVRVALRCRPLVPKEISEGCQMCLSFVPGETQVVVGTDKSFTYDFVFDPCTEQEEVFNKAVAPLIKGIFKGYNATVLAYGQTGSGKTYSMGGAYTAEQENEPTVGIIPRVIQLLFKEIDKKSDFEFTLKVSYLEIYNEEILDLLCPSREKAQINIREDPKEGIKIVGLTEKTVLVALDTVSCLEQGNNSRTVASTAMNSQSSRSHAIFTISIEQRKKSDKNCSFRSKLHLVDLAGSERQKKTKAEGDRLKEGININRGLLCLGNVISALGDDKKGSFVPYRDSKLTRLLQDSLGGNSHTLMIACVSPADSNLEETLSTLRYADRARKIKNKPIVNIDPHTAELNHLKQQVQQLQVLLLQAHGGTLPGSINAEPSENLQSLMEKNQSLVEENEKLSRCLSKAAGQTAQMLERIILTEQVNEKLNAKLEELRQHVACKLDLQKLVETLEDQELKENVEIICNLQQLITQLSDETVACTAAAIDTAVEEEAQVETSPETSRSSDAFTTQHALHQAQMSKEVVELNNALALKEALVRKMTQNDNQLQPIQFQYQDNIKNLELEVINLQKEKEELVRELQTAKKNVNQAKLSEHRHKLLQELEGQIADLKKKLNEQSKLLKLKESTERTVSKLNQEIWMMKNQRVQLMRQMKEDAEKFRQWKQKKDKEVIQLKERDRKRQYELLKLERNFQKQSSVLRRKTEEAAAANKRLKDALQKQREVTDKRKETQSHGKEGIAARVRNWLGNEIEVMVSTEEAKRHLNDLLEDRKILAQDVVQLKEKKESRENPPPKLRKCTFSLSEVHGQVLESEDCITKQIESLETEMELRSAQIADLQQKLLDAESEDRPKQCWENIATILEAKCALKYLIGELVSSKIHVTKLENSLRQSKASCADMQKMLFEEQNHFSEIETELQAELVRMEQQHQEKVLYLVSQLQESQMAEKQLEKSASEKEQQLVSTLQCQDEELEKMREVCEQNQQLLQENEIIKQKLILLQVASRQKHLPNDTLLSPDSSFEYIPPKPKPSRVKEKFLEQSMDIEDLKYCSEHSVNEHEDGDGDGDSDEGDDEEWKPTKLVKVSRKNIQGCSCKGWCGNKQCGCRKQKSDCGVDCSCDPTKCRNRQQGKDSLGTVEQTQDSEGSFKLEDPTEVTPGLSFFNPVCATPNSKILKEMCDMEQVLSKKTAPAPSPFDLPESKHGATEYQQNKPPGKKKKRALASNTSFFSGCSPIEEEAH
inactive: ibrutinib 0.027 | [1] 0.005 | ralimetinib 0.004 | [2] -0.03 | [3] 0.013 | [4] 0.04 | [5] -0.018 | [6] 0.01 | [7] 0.002 | [8] -0.036 | vemurafenib -0.026 | [9] 0.047 | barasertib -0.015 | [10] -0.102 | volasertib -0.003 | [11] 0.009 | [12] 0.007 | [13] -0.073 | saracatinib -0.002 | sotrastaurin -0.01

LPIN1 isoform 7 (UniProt Q14693)
Chain of UniProt Q14693 (Q14693 whole entry, looked up): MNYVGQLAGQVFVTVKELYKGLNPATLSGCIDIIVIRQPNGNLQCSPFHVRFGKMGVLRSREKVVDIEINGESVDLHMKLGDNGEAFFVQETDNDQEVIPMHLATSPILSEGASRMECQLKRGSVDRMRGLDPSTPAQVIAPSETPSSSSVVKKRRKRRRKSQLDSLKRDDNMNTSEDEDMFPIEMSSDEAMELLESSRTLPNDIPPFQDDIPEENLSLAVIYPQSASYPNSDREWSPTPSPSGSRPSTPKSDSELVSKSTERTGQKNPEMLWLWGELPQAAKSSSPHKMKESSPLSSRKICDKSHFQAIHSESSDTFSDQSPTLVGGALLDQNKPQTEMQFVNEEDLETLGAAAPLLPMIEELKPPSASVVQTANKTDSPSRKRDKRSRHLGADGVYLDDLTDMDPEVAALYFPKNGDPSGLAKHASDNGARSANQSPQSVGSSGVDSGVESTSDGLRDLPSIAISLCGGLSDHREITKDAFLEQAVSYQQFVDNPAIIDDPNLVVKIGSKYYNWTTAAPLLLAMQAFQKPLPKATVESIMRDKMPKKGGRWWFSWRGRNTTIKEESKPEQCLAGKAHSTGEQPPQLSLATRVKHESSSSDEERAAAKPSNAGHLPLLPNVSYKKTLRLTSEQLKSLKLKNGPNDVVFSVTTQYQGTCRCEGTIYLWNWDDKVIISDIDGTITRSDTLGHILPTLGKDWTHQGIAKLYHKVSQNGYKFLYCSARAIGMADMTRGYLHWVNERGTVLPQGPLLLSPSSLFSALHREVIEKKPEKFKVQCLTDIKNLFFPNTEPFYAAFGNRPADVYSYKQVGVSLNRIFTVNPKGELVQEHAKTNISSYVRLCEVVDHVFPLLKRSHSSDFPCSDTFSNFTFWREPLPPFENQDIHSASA
inactive: ibrutinib 0.02 | [1] 0.07 | ralimetinib 0.035 | [2] -0.025 | [3] -0.033 | [4] 0.066 | [5] 0.022 | [6] -0.016 | [7] 0.007 | [8] -0.009 | vemurafenib -0.057 | [9] 0.065 | barasertib 0.1 | [10] -0.057 | volasertib -0.002 | [11] -0.003 | [12] -0.052 | [13] -0.05 | saracatinib 0.024 | sotrastaurin 0.028

MACO1 (UniProt Q8N5G2)
Chain of UniProt Q8N5G2 (Q8N5G2 whole entry, looked up): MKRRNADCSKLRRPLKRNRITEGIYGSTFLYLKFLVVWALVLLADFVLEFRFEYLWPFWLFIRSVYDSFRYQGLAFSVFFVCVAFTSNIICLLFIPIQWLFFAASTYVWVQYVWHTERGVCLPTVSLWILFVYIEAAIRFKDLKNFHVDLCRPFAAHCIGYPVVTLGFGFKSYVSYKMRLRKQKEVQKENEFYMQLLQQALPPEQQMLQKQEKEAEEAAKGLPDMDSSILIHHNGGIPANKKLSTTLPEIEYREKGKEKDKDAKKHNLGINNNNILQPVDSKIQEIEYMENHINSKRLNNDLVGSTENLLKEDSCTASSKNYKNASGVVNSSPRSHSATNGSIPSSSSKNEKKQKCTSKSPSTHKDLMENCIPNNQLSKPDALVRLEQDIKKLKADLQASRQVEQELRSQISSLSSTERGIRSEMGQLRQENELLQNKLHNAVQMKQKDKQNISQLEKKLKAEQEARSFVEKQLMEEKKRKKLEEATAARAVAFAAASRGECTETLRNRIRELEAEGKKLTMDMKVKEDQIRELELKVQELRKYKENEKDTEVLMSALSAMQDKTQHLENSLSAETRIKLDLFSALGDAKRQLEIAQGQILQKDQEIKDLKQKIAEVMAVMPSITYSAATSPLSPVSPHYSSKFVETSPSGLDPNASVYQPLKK
inactive: ibrutinib 0 | [1] 0.043 | ralimetinib -0.003 | [2] -0.04 | [3] 0.01 | [4] 0.018 | [5] -0.043 | [6] -0.023 | [7] -0.002 | [8] 0.095 | vemurafenib -0.114 | [9] -0.003 | barasertib -0.063 | volasertib -0.009 | [11] 0.025 | [12] 0.113 | [13] -0.037 | saracatinib 0.064 | sotrastaurin -0.01
active: [10] 0.296

MGST3 (UniProt O14880)
Chain of UniProt O14880 (O14880 whole entry, looked up): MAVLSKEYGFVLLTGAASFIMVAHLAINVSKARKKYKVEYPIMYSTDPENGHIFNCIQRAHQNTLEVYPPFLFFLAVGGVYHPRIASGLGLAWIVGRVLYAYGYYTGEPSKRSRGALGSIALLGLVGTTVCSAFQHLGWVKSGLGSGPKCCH
active: [12] 0.286
inactive: ibrutinib 0.06 | [1] -0.004 | ralimetinib 0.041 | [2] -0.046 | [3] -0.009 | [4] -0.004 | [5] -0.03 | [6] 0.042 | [7] 0.006 | [8] -0.025 | vemurafenib 0.012 | [9] 0.01 | barasertib -0.056 | [10] 0.078 | volasertib 0.076 | [11] 0.006 | [13] -0.082 | saracatinib -0.017 | sotrastaurin -0.015

KLC2 (UniProt Q9H0B6)
Chain of UniProt Q9H0B6 (Q9H0B6 whole entry, looked up): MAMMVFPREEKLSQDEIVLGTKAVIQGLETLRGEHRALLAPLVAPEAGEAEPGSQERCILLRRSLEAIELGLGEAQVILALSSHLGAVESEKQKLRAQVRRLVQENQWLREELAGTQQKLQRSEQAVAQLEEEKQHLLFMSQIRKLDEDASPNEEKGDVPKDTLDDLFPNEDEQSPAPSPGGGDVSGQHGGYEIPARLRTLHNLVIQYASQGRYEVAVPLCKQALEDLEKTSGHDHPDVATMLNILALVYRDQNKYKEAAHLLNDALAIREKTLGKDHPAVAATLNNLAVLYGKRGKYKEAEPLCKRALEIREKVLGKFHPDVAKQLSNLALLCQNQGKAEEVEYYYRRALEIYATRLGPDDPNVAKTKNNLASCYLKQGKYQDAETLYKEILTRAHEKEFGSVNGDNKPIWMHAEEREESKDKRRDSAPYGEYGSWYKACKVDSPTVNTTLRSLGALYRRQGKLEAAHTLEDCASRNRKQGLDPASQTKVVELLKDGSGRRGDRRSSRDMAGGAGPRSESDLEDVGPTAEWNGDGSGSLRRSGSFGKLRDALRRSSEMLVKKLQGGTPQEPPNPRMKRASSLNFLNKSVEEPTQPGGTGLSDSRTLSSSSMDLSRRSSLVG
inactive: ibrutinib 0.021 | [1] 0.01 | ralimetinib 0.003 | [2] 0.008 | [3] -0.001 | [4] -0.045 | [5] -0.036 | [6] 0.012 | [7] 0.016 | [8] -0.012 | vemurafenib 0.066 | [9] 0.042 | barasertib 0.042 | [10] -0.043 | volasertib -0.074 | [11] -0.009 | [12] -0.015 | [13] -0.069 | saracatinib 0.008 | sotrastaurin -0.016

MGST1 (UniProt P10620)
Chain of UniProt P10620 (P10620 whole entry, looked up): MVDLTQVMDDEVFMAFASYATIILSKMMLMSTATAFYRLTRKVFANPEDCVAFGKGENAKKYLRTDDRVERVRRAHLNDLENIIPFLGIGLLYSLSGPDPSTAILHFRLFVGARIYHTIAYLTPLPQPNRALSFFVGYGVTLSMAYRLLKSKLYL
inactive: ibrutinib 0.052 | [1] 0.039 | ralimetinib 0.054 | [2] -0.047 | [3] -0.002 | [4] 0.002 | [5] -0.078 | [6] -0.01 | [7] 0.014 | [8] 0.05 | vemurafenib 0.015 | [9] 0.018 | barasertib 0.027 | [10] 0.097 | volasertib 0.07 | [11] -0.036 | [13] -0.069 | saracatinib 0.068 | sotrastaurin -0.013
active: [12] 0.279

MAP4K2 (UniProt Q12851)
inactive: ibrutinib -0.036 | [1] 0.337 | ralimetinib -0.029 | [2] 0.108 | [3] 0.04 | [5] -0.144 | [6] 0.058 | [7] 0.209 | [8] -0.207 | vemurafenib 0.198 | [9] -0.038 | barasertib 0.009 | [10] -0.009 | volasertib -0.035 | [11] -0.023 | [12] -0.317 | [13] 0.105 | saracatinib 0.005 | sotrastaurin 0.053

MITD1 (UniProt Q8WV92)
Chain of UniProt Q8WV92 (Q8WV92 whole entry, looked up): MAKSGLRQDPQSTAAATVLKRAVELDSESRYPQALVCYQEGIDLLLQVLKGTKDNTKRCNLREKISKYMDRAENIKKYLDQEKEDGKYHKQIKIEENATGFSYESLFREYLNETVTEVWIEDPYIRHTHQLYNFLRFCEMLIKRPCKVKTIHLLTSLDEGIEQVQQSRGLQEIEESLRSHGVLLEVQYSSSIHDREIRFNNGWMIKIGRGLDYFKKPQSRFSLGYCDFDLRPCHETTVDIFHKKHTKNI
inactive: ibrutinib 0.007 | [1] -0.067 | ralimetinib -0.039 | [2] 0.01 | [3] 0.024 | [4] -0.02 | [5] -0.071 | [6] -0.059 | [7] 0.058 | [8] -0.027 | vemurafenib 0.044 | [9] 0.001 | barasertib 0.057 | [10] 0.013 | volasertib -0.07 | [11] -0.031 | [12] -0.269 | [13] -0.163 | saracatinib 0.024 | sotrastaurin 0.039
